Experimental data reported in PubChem BioAssay (NCI).
The panel holds about 83,000 compounds, 20% with a hit somewhere; the sample as a whole holds those more often.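 Negative percent growth values reflect cell death: -40 means 40% of the cells present at the start died, and -100 means all died.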 The source made the active and inactive calls. How the source made its calls: active means growth percent below 10; inactive means the rest.

test system: BT-549 breast; experiment: NCI-60 one-dose screen, 48 h (100 = growth as untreated, 0 = no growth, -100 = all killed); settings: 100 µM

Structure (SMILES)	growth
CCN(Cc1ccccc1)c1ccc(/C=C2\COc3ccccc3C2=O)cc1	16.3% (inactive)
CC(=O)/C=C/c1ccc(OCc2ccc(C(C)(C)C)cc2)cc1	21.3% (inactive)
CC(=O)/C=C/c1ccc(N(CCO)Cc2ccc(C(C)(C)C)cc2)cc1	-88.9% (active)
O=C(/C=C/c1cccc(Oc2ccc(Cl)cc2)c1)c1ccccc1	-61.3% (active)
COc1ccc(C(=O)/C=C/c2ccc(OCc3cccc(C(F)(F)F)c3)c(OC)c2)cc1OC	-41.3% (active)
CC(=O)/C=C/c1ccc(OCc2ccc(Cl)cc2)cc1	38% (inactive)
COc1ccc(C(=O)/C=C/c2ccc(OCc3ccc(Cl)cc3)cc2)cc1OC	22% (inactive)
CC(=O)/C=C/c1ccc(N(C)Cc2ccc(C(C)(C)C)cc2)cc1	-90.8% (active)
